Results on 37 molecules are retold here after PubChem BioAssay (NCI).

The structures appear in SMILES notation. The panel holds about 83,000 compounds, 20% with a hit somewhere; the sample as a whole holds those more often.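 48-hour exposure, single concentration, 96-well plates; percent growth endpoint where 0 means no net growth. Active: below 10.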 A number with no mark means an inactive call. Calls of active or inactive are those of the source.

This experiment deals with SR leukemia. The experiment can be described thus: NCI-60 one-dose screen, 48 h (100 = growth as untreated, 0 = no growth, -100 = all killed). The note with it: 10 µM unless noted.
With `COc1ccc(-c2cc(Cc3cccs3)c(=O)n(Cn3cncn3)n2)cc1`, the growth was 84%. For `CC1=CSC2=NCCN12`, the growth is 93.1%. The value for `Cc1ccc(NC(=O)Nc2ccc(-c3cccnc3)cc2N2CCC(CO)CC2)cc1` was 17.1%; that for `COc1ccc2c(c1)C(=O)c1c-2c(OCCCN(C)C)nc2cc(Br)ccc12` was -21.3% (active). The value for `CCC(CC)NCCCCCNc1cc(OC)cc2cccnc12` was 109%. As for `COc1cc(C2C=C(c3ccc(C)cc3)Nc3nc(SC)[nH]c(=O)c32)ccc1Oc1ccnc2cc(Cl)ccc12` (configuration not stated), the growth is 75.8%. Next, `O=c1[nH]c(=O)n(C2CC(O)C(CO)O2)cc1C(F)(F)F` (configuration not stated): -24.8% (active); `Nc1nc(Cl)c2[nH]cnc2n1`: 95.6%; `OC(CCC(O)(c1ccccc1)c1ccccc1)(c1ccccc1)c1ccccc1`: 79.6%. Next, `C[C@]12C[C@H](O)[C@H]3[C@@H](CCC4=CC(=O)CC[C@@]43C)[C@@H]1CC[C@@H]2C(=O)CO`: 111%; `COC(=O)[C@]12CC[C@@H](C)[C@H](C)[C@@H]1C1=CC[C@@H]3[C@@]4(C)C=C(O)C(=O)[C@@]5(C)COC(=C54)C[C@@]3(C)[C@]1(C)CC2`: -68.2% (active); `C=C(C)[C@@H]1C/C=C(/C=O)CC[C@@H]2O[C@@]2(C)CC/C=C(\C)CC1`: 125%. In the case of `CCCOc1ccc2c(c1)CC[C@@H]1[C@@H]2CC[C@@]2(C)[C@H]1CC[C@]2(C)O`, the growth is 73%. Next, `C/C(=N\N1CC(=O)NC1=O)c1ccc([N+](=O)[O-])o1`: 95.9%; `CCC1=C(c2ccc(OC)cc2)C(C)(C)Oc2cc(O)c(CN3CCCC3)cc21`: 9.49% (active); `COc1ccc(Cn2cc3c(c2-c2ccccc2)CCc2cncnc2-3)cc1`: 57.7%.

For the molecule `CCC(CCC(C)C1CCC2C3CC=C4CC(O)CCC4(C)C3CCC12C)C(C)C` (configuration not stated) (tested in a mixture with another compound), the growth was 101%. Turning to `COc1cc(OC)c2sc(-c3ccc(-n4cncc4-c4ccc(N)cc4)cc3)nc2c1`, the growth is 68.3%. Next, `CCn1c2c(c3ccccc31)SC1c3cccn3CCN1C2=S` (configuration not stated): 109%; `COc1ccc(CCN2CCCN3C2=Nc2ccccc2S3(=O)=O)cc1`: 24.5%; `O=C(Nc1ncc([N+](=O)[O-])s1)c1cccc([N+](=O)[O-])c1`: 39.3%. Next, `N#Cc1cnc2cc(OC[C@H](O)CO)c(NC(=O)CC3CSSC3)cc2c1Nc1ccc(OCc2cccc(F)c2)c(Cl)c1`: -72.6% (active); `O=C(CSCC(=O)N/N=C/c1ccccc1O)N/N=C\c1ccccc1O`: 3.96% (active). The value for `CC(C)(C)c1ccc(S(=O)(=O)O)s1` was 73.1%; that for `CSC1=Nc2c(c(C)c(-c3ccccc3)n2CCCN2CCCCC2)C2=NC(=O)C[C@H](C)N12` was 2.43% (active). In the case of `CC(=O)Oc1ccc(C23c4ccccc4C2(OC(C)=O)c2cc(OC(C)=O)ccc23)cc1` (configuration not stated), the growth is -2.28% (active).

For `COc1ccc2c(c1)C(=O)c1c-2c(OCCN(C)C)nc2cc(OC)ccc12`, the growth was -29.2% (active).

On to `O=C1NCN(CCO)CN1`, for which the growth is 122%.

As for `CC(=O)NCCSC(=O)C(=O)SCCNC(C)=O`, the growth is 114%. The value for `CCc1[nH]nc(-c2ccc(OC)cc2)c1-c1ccccc1OCCN(CC)CC` was 62.7%; that for `Cc1cc(NC(=O)Nc2cccc3ccccc23)no1` was 81.2%. The value for `NC(=O)c1ccccc1NC(=O)c1ccccc1Cl` was -9.77% (active). Next, `CCCCCCCC/C=C\CCCCCCCCOc1ccccc1CC(=O)NCC[N+]1(C)CCCC1`: 28%; `c1ccc(-n2nnnc2-c2cccc3ccccc23)cc1`: 20.5%; `O=C1c2ccccc2C(=O)c2c1cccc2-n1nnc2ccccc21`: 104%. In the case of `CCC(O)C(C)(C)C` (configuration not stated), the growth is 110%. The value for `Clc1ccc([C@@H]2C[C@@H]3Cc4cc(Br)c5ccccc5c4N2O3)c(Cl)c1` was 20.8%.
